The nature of test [1]: qHTS Assay for Identifying Gametocytocidal Compounds (AID 743244; active = well fitted curve in the direction sought with a large enough effect; an effect the other way counts as inactive or inconclusive;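 also: % is scaled to controls: 0 for no effect and ±100 for the full control effect; actives lower the fluorescent signal which means gametocytes are killed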). The conditions noted are these: P. falciparum 3D7 stage III-V gametocytes, alamarBlue, 72 h; max response: stronger effect = lower value. In short, it runs like this:
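Stage III–V gametocytes of P. falciparum 3D7 were seeded at 20,000 cells/well onto pre-dispensed compounds. After 72 h, 37 °C, 5% CO2, alamarBlue was added for another 24 h.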
For orientation: qHTS replaces the single test concentration by a dilution series.

The conditions of test [2]: Ebola virus entry assay, green fluorescence channel.
For test [3] the following is noted: Ebola virus entry assay, blue channel fluorescence.
The conditions of test [4]: Ebola virus entry assay, ratio channel.
Test [5] in a line: qHTS profiling of the MIPE4 collection as inhibitors of Plasmodium falciparum (3D7) proliferation (AID 743344).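 Also: scaled between DMSO vehicle wells and 0.29 µM artemisinin as full inhibition.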 Conditions: P. falciparum 3D7 in erythrocytes, SYBR Green DNA fluorescence, 72 h; at 28.5 µM (top of the series) unless noted. In short, it runs like this:
(§1)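 Erythrocytes infected with P. falciparum (0.3% parasitemia, 2.5% hematocrit) incubated with compounds 72 h at 37 C, 5% CO2. Lysis with saponin/Triton buffer containing SYBR Green I, overnight at room temperature in the dark; DNA fluorescence (485/535 nm) normalised to 0.29 uM artemisinin and DMSO.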

Test [6] in a line: qHTS profiling of the MIPE4 collection as inhibitors of Plasmodium falciparum (DD2) proliferation (Rep 2) (AID 743346). Conditions: P. falciparum Dd2 in erythrocytes, SYBR Green DNA, 72 h; at 28.5 µM (top of the series) unless noted. In short, it runs like this: as §1
A short description of test [7]: qHTS profiling of the MIPE4 collection as inhibitors of Plasmodium falciparum (HB3) proliferation (AID 743347).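 Also: plate controls were DMSO vehicle wells for no effect and artemisinin wells for full effect.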 Conditions: P. falciparum HB3 in erythrocytes, SYBR Green DNA, 72 h; at 28.5 µM (top of the series) unless noted. An outline of the steps: as §1
Test [8] is described as follows: qHTS profiling for inhibitors of Plasmodium falciparum (3D7) proliferation (AID 743322).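 Also: infected erythrocytes exposed to compound for 72 h before lysis; 100% = DMSO vehicle wells and 0% = 0.29 µM artemisinin.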 The conditions noted are these: P. falciparum 3D7 proliferation; at 28.7 µM (top of the series). In short, it runs like this:
as §1

Test [9] in a line: qHTS profiling for inhibitors of Plasmodium falciparum (DD2) proliferation (AID 743323). The conditions noted are these: lower = more inhibition; at 28.7 µM (top of the series). An outline of the steps: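 1536-well qHTS; infected RBCs 0.3% parasitemia/2.5% Hct final; cpd 72 h 37 C 5% CO2; lysis buffer + SYBR Green I, o/n RT dark; FI 485/535; norm. to 0.29 uM artemisinin and DMSO, plate-stack corrected.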

A short description of test [10]: qHTS profiling for inhibitors of Plasmodium falciparum (HB3) proliferation (AID 743324; active = well fitted curve in the direction sought with a large enough effect; an effect the other way counts as inactive or inconclusive;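 also: 100% = DMSO vehicle wells and 0% = artemisinin-treated control wells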). Conditions: Plasmodium falciparum HB3 blood-stage proliferation; at 28.7 µM (top of the series). In short, it runs like this: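 P. falciparum HB3 grown in erythrocytes (0.3% parasitemia, 2.5% hematocrit final) with compound for 72 h at 37 C, 5% CO2. Parasite DNA detected by SYBR Green after saponin/triton lysis overnight; normalized to 0.29 uM artemisinin and DMSO.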

Molecules are shown by their SMILES. “And” between values parts separate entries of the source, which are not always exact repeats. Identical values can stand only once. Results filed as inconclusive are left out. For some assays here: Results with a measured potency or affinity are listed apart. The source made the active and inactive calls. Unless noted, no rule for the calls is given here.

The term AC50 denotes the midpoint of the concentration-response curve, whichever way the signal moves.
For efficacy in this document: 0% is about no effect.

For the molecule `Cc1ccc2c(c1)C1CN(C)CCC1N2` (stereo not drawn), the max response in [1] was -7.38% (inactive). Also, the efficacy in test [2] is 62.7% (inactive). For the same molecule, the AC50 in [3] was 17.8 µM (active); in test [4], 10 µM (active).
Consider `CN(C)CCc1ccc(O)cc1`, for which, in test [1], the max response was -0.843% (inactive). The molecule further had a parasite growth, % of DMSO control in test [5] of 103%. For the same molecule, the parasite growth, % of control (lower = inhibition) in [6] came to 111%. The molecule also returned a growth, % of control in test [7] of 104%. Moreover, the efficacy in test [2] is -10.6% (inactive). The molecule was classed as inactive in test [3] and in test [4].
Consider `COc1cc([C@@H]2c3cc4c(cc3[C@H](O)[C@H]3COC(=O)[C@H]23)OCO4)cc(OC)c1OC`, for which, in test [1], the max response is 11.4% (inactive). In addition, in test [8], the remaining parasite growth % (stronger effect = lower value) was 68.4% and 104%. In addition, the activity, percent of control in [9] was 62.7% and 121%. Besides, in test [10], the remaining proliferation (% of control), lower = more inhibition is 5.53% and 99%. Further, the parasite growth, % of DMSO control in test [5] was determined as 11%. In test [7], this molecule came in with a growth, % of control of 6.71%. Moreover, in test [2], the efficacy was 25.2% (inactive). Further, the AC50 in [3] is 11.2 µM (active); in test [4], 5.01 µM (active).
`CCN(CC)CCOC(=O)C(O)(c1ccccc1)c1ccccc1`: the max response in test [1] is -7.9% (inactive). Besides, the efficacy in [2] was -15.5% (inactive). Besides, the molecule was called inactive in [3] and in test [4].
As to `CC[N+](CC)(CC)CC`, the max response in test [1] is -4.6% (inactive) and 7.33% (inactive). The efficacy in [2] is -18.6% (inactive). Further, the outcome in [3] and in test [4] was inactive.
As for `COc1ccc(C(=O)c2c(C)n(CCN3CCOCC3)c3ccccc23)cc1`, in test [1], the max response is 6.23% (inactive) and 9.75% (inactive). Further, the remaining parasite growth % (stronger effect = lower value) in test [8] came out at 111%. The activity, percent of control in [9] is 102%. For the same molecule, the remaining proliferation (% of control), lower = more inhibition in test [10] was determined as 94.6%. The same molecule had a parasite growth, % of DMSO control in test [5] of 90.6%. Also, the parasite growth, % of control (lower = inhibition) in test [6] stood at 66.9%. The same molecule had a growth, % of control in test [7] of 93.4%. The efficacy in test [2] is -40.9% (inactive). The AC50 in [3] was 39.8 µM (active). Besides, the result in [4] was inactive.

Values taken from PubChem BioAssay (NCATS).
